PubChem BioAssay AID1159580 (chemical genetic matrix, 2015)
Several values for one entry are separate records, joined by “and”; a condition that tells them apart may be missing. Equal entries are not always repeated. Out of some 5,500 compounds screened, about 2,000 (36%) were called active. Roughly 18% stayed inconclusive and do not appear here. Rule as the data show it: active = normalized growth mostly below about 0.91 (no sharp cut-off); inconclusive = no clear call, values can overlap the other calls; inactive = mostly above about 0.92. The list shows a part of the results.

Test: chemical genetic growth profiling, strain panel (AID 1159580);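 also: tested at 20 µM; growth read once vehicle control cultures reached saturation at 30 °C; 1 = growth at the plate median or of vehicle wells; lower values mean less growth of the strain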
Conditions: S. cerevisiae deletion strains, growth OD

Measured: normalized growth

COc1ccccc1N1CCN(CCCNc2cc(=O)n(C)c(=O)n2C)CC1
inactive: locus YAL013W, strain DEP1, active compounds read low 0.976 | locus YAL021C, strain ccr4, active compounds read low 0.998 | locus YAL026C, strain drs2, active compounds read low 1.02 | locus YAL030W, strain snc1, active compounds read low 1.01 | locus YAL040C, strain CLN3, active compounds read low 1 | locus YBL061C, strain skt5, active compounds read low 1.01 | locus YBR009C, strain hhf1, active compounds read low 1 | locus YBR021W, strain FUR4, active compounds read low 1.05 | locus YBR023C, strain chs3, active compounds read low 1.02 | locus YBR171W, strain sec66, active compounds read low 1.02 | locus YBR229C, strain ROT2, active compounds read low 0.952 | locus YBR231C, strain swc5, active compounds read low 1.01 | locus YBR279W, strain paf1, active compounds read low 1.01 | locus YCL011C, strain gbp2, active compounds read low 1.01 | locus YCL016C, strain dcc1, active compounds read low 1.01 | locus YCL029C, strain bik1, active compounds read low 0.984 | locus YCL061C, strain MRC1 (second series), active compounds read low 1 | locus YCL061C, strain MRC1, active compounds read low 1.02 | locus YCL069W, strain vba3, active compounds read low 1.02 | locus YCR088W, strain abp1, active compounds read low 1.01 | locus YDL005C, strain med2, active compounds read low 1.02 | locus YDL035C, strain GPR1, active compounds read low 0.986 | locus YDL040C, strain nat1, active compounds read low 0.994 | locus YDL074C, strain BRE1, active compounds read low 0.961 | locus YDL101C, strain DUN1, active compounds read low 0.959 | locus YDL134C, strain PPH21, active compounds read low 0.984 | locus YDL185W, strain tfp1, active compounds read low 0.961 | locus YDL192W, strain arf1, active compounds read low 0.99 | locus YDR001C, strain nth1, active compounds read low 1.01 | locus YDR069C, strain doa4, active compounds read low 1.01 | locus YDR101C, strain arx1, active compounds read low 0.994 | locus YDR137W, strain rgp1, active compounds read low 1.03 | locus YDR150W, strain NUM1, active compounds read low 0.968 and 1.01 | locus YDR159W, strain sac3, active compounds read low 1 | locus YDR162C, strain NBP2, active compounds read low 0.962 | locus YDR195W, strain ref2 1.01 | locus YDR297W, strain sur2, active compounds read low 1.01 | locus YDR318W, strain mcm21, active compounds read low 1.01 | locus YDR334W, strain swr1, active compounds read low 1.02 | locus YDR335W, strain msn5, active compounds read low 1.02 | locus YDR363W, strain ESC2, active compounds read low 1 | locus YDR388W, active compounds read low 0.998 | locus YDR392W, strain spt3, active compounds read low 0.944 | locus YDR502C, strain sam2, active compounds read low 1 | locus YEL003W, strain gim4, active compounds read low 1.01 | locus YEL037C, strain rad23, active compounds read low 1.01 | locus YEL061C, strain CIN8 (second series), active compounds read low 1.01 | locus YEL061C, strain CIN8, active compounds read low 0.986 | locus YER002W, strain NOP16, active compounds read low 0.991 | locus YER015W, strain faa2, active compounds read low 1.02 | locus YER016W, strain bim1, active compounds read low 1.02 | locus YER110C, active compounds read low 0.994 | locus YER111C, strain swi4, active compounds read low 1 | locus YER155C, strain BEM2 (second series), active compounds read low 1.02 | locus YER155C, strain BEM2, active compounds read low 0.993 | locus YER167W, strain BCK2, active compounds read low 0.98 | locus YFR010W, strain ubp6, active compounds read low 1.02 | locus YGL078C, strain dbp3, active compounds read low 0.99 | locus YGL086W, strain mad1, active compounds read low 1.01 | locus YGL167C, strain pmr1, active compounds read low 1.01 | locus YGL173C, strain kem1, active compounds read low 1.01 | locus YGL227W, strain vid30, active compounds read low 1.01 | locus YGL240W, strain doc1, active compounds read low 0.996 | locus YGL248W, strain PDE1, active compounds read low 0.974 | locus YGL253W, strain hxk2, active compounds read low 1.01 | locus YGR078C, strain PAC10, active compounds read low 0.981 and 0.985 | locus YGR135W, strain pre9, active compounds read low 0.985 | locus YGR229C, strain SMI1, active compounds read low 1.01 | locus YGR252W, strain gcn5, active compounds read low 1.05 | locus YHR013C, strain ard1, active compounds read low 1.01 | locus YHR027C, strain rpn1, active compounds read low 1.01 | locus YHR030C, strain SLT2, active compounds read low 0.983 | locus YHR079C, strain IRE1 (second series), active compounds read low 1 | locus YHR094C, strain hxt1, active compounds read low 0.992 | locus YHR129C, strain ARP1, active compounds read low 0.988 | locus YHR142W, strain chs7, active compounds read low 1.01 | locus YHR200W, strain rpn10, active compounds read low 0.994 | locus YIL066C, strain RNR3, active compounds read low 0.985 | locus YIL073C, strain SPO22, active compounds read low 0.998 | locus YIL125W, strain kgd1, active compounds read low 0.997 | locus YIR030C, strain dcg1, active compounds read low 0.983 | locus YJL092W, strain hpr5, active compounds read low 1.01 | locus YJL095W, strain BCK1 (second series), active compounds read low 1.01 | locus YJL095W, strain BCK1, active compounds read low 1 | locus YJL115W, strain asf1, active compounds read low 1.03 | locus YJL129C, strain trk1, active compounds read low 1.05 | locus YJL134W, strain LCB3, active compounds read low 0.98 | locus YJL154C, strain vps35, active compounds read low 1.02 | locus YJL164C, strain tpk1, active compounds read low 1.01 | locus YJL166W, strain qcr8, active compounds read low 1.01 | locus YJL168C, strain set2, active compounds read low 0.998 | locus YJL187C, strain SWE1 (second series), active compounds read low 0.978 | locus YJL187C, strain SWE1, active compounds read low 1.01
